# Measured values published in the supplement of paper PMC8975748.
# Counter-ions that a name gives are not always drawn.
# Test system: Saccharomyces cerevisiae BY4741 SeMeCo community
# Test: z-score of subpopulation abundance vs DMSO median, subpopulation auxotrophic for HLU; higher = larger share of this subpopulation than in DMSO controls
# Conditions: 10 µM; 24 h; SM minimal medium; subpopulation (auxotrophy): HLU
# Summary of the method: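 Subpopulation abundance was reported as a z-score against the median of vehicle wells. The Saccharomyces cerevisiae BY4741 community, carrying four plasmids that each restored one auxotrophy and encoded a distinct fluorescent protein, was grown 24 h in minimal SM medium in 384-well plates holding library drugs at 10 µM final. Cells were paraformaldehyde-fixed and imaged by automated confocal microscopy, with single-auxotroph fluorescent strains used for thresholds and autofluorescence correction.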
row,SMILES,z-score of subpopulation abundance
1,C=C[C@]1(C)C[C@@H](OC(=O)CSC(C)(C)CNC(=O)[C@H](N)C(C)C)[C@]2(C)[C@H](C)CC[C@]3(CCC(=O)[C@H]32)[C@@H](C)[C@@H]1O [Valnemulin HCl],1.01
2,C[N+]1(C)CCC(=C(c2ccccc2)c2ccccc2)CC1 [Diphemanil Methylsulfate],-0.19
3,CC[C@H]1OC(=O)[C@H](C)[C@@H](O[C@H]2C[C@@](C)(OC)[C@@H](O)[C@H](C)O2)[C@H](C)[C@@H](O[C@@H]2O[C@H](C)C[C@H](N(C)C)[C@H]2O)[C@](C)(O)C[C@@H](C)/C(=N\OCOCCOC)[C@H](C)[C@@H](O)[C@]1(C)O [Roxithromycin],0
4,NCc1ccccc1CC(=O)N[C@@H]1C(=O)N2C(C(=O)O)=C(CSc3nnnn3CC(=O)O)CS[C@H]12 [Ceforanide],0.38
5,CC(C(=O)O)c1cccc(C(=O)c2ccccc2)c1 (configuration not stated) [Ketoprofen],0.39
6,C#C[C@]1(O)CC[C@H]2[C@@H]3CCC4=Cc5oncc5C[C@]4(C)[C@H]3CC[C@@]21C [Danazol],-0.45
7,Cc1c(OCC(F)(F)F)ccnc1C[S+]([O-])c1nc2ccccc2[nH]1 (configuration not stated) [Lansoprazole],0.76
8,CC(C(O)c1ccc(O)cc1)N1CCC(Cc2ccccc2)CC1 (configuration not stated) [Ifenprodil Tartrate],-1.12
9,Cc1ncc([N+](=O)[O-])n1C [Dimetridazole],-0.59
10,CC(=O)OCC[N+](C)(C)C [Acetylcholine iodide],0.05
11,CC(=O)N1CCN(c2ccc(OCC3COC(Cn4ccnc4)(c4ccc(Cl)cc4Cl)O3)cc2)CC1 (configuration not stated) [Ketoconazole],-0.27
12,CN1C2CCCC1CC(NC(=O)c1nn(C)c3ccccc13)C2 (configuration not stated) [Granisetron HCl],0.66
13,NC(=O)OCC(COC(N)=O)c1ccccc1 [Felbamate],-1.23
14,CCCN(CCC)CCc1cccc2c1CC(=O)N2 [Ropinirole HCl],1.05
15,CC(=O)NO [Acetohydroxamic acid],0.42
16,COc1ccc2c3c1O[C@H]1C[C@@H](O)C=C[C@@]31CCN(C)C2 [Galanthamine HBr],0.43

row,SMILES,z-score of subpopulation abundance
1,CCN(CC)CC#CCOC(=O)C(O)(c1ccccc1)C1CCCCC1 (configuration not stated) [Oxybutynin chloride],-0.57
2,O=C1CC2(CCCC2)CC(=O)N1CCCCN1CCN(c2ncccn2)CC1 [Buspirone HCl],-0.25
3,Cc1ccc(-c2cc(C(F)(F)F)nn2-c2ccc(S(N)(=O)=O)cc2)cc1 [Celecoxib],-0.86
4,Cc1cccc(N(C)C(=S)Oc2ccc3ccccc3c2)c1 [Tolnaftate],-0.38
5,CC(C)Cc1ccc(C(C)C(=O)O)cc1 (configuration not stated) [Ibuprofen Lysine],-1.49
6,O=C(Nc1cc(Cl)cc(Cl)c1O)c1c(O)c(Cl)cc(Cl)c1Cl [Oxyclozanide],-0.55
7,CN1CCN(CC(=O)N2c3ccccc3C(=O)Nc3cccnc32)CC1 [Pirenzepine dihydrochloride],-0.21
8,O=C(O)CCc1nc(-c2ccccc2)c(-c2ccccc2)o1 [Oxaprozin],-0.7
9,CC[C@H]1OC(=O)[C@H](C)[C@@H](O[C@H]2C[C@@](C)(OC)[C@@H](O)[C@H](C)O2)[C@H](C)[C@@H](O[C@@H]2O[C@H](C)C[C@H](N(C)C)[C@H]2O)[C@](C)(O)C[C@@H](C)C(=O)[C@H](C)[C@H]2OC(=O)O[C@@]21C [Erythromycin Cyclocarbonate],0.3
10,CN1CCC(=C2c3ccccc3C=Cc3ccccc32)CC1 [Cyproheptadine hydrochloride],-0.31
11,CC(Cc1ccc(O)c(O)c1)C(C)Cc1ccc(O)c(O)c1 (configuration not stated) [Nordihydroguaiaretic acid (NDGA)],0.33
12,CCOc1cc(N)c(Cl)cc1C(=O)NCC1CN(Cc2ccc(F)cc2)CCO1 (configuration not stated) [Mosapride],-0.42
13,C/C(=C\C(=O)OCCCCCCCCC(=O)O)C[C@@H]1OC[C@H](C[C@@H]2O[C@H]2[C@@H](C)[C@H](C)O)[C@@H](O)[C@H]1O [Mupirocin calcium],0.12
14,Cc1cc(C)nc(NS(=O)(=O)c2ccc(N)cc2)n1 [Sulfamethazine Sodium Salt],-0.28
15,CCN(CC)CCNC(=O)c1cc(Cl)c(N)cc1OC [Metoclopramide],1.27
16,O=C1[C@H]2CCCC[C@H]2C(=O)N1CCCCN1CCN(c2nsc3ccccc23)CC1 [Perospirone hydrochloride],0.2
